Structures are written as SMILES. Screen size: about 310,000 compounds; about 14,000 (4.5%) showed an effect of 50% or more. Effects have a minus sign here. Many of the other results were omitted from the sample, so strong results are more common in it than they were.
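Note: peak tail current of the secondary pulse compared with the same well before compound.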

The target of this test is human ether-à-go-go-related gene (hERG) potassium channel (human, UniProt Q12809). Description: primary screen, population patch clamp on CHO cells stably expressing hERG; higher = less effect of the substance.
Sequence of human ether-à-go-go-related gene (hERG) potassium channel (Q12809 whole entry, looked up): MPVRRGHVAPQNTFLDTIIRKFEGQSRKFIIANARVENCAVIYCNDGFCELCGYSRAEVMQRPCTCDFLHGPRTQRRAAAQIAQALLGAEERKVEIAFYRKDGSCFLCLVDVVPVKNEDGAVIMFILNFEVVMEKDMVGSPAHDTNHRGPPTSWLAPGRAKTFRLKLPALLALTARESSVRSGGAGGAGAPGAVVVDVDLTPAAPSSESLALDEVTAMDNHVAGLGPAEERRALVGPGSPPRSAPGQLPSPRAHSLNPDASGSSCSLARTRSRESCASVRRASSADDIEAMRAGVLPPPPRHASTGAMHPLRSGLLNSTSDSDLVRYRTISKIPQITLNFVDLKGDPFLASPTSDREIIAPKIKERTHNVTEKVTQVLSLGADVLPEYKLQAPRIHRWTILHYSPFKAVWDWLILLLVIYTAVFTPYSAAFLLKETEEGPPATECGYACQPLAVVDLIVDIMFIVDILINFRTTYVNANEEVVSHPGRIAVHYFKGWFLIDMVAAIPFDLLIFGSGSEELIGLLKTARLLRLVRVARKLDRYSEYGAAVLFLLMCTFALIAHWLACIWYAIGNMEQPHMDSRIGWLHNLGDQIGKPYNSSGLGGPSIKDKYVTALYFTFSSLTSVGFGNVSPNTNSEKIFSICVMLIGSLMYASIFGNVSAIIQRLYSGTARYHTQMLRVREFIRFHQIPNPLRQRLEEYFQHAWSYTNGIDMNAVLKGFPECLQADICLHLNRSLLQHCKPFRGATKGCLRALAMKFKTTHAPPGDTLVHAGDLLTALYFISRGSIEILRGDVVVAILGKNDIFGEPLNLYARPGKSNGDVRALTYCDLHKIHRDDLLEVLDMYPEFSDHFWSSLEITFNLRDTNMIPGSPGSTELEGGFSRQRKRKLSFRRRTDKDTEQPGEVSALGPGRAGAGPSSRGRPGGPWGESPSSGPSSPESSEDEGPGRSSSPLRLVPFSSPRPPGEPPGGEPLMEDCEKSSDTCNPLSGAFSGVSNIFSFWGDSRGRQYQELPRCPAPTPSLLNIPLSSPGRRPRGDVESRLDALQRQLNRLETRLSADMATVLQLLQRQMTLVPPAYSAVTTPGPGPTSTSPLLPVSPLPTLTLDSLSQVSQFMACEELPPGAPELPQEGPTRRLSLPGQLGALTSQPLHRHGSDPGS
Take `O=C(c1cc2ccccc2o1)N1CCN(C/C=C/c2ccccc2)CC1`: the “hERG current change (%, negative = inhibition) at 10uM” value is -62.2%.
The same measure for `CC(C)=C1C2CCC1C1C(=O)N(c3ccc(C)c(C)c3)C(=O)C21` (centres unmarked): 3.55%; for `CN(c1ccccc1)S(=O)(=O)c1ccc(C(=O)Nc2ccncc2)cc1`: -9.83%; for `Cc1c(C(=O)OC(C)C)sc(NC(=O)c2cccnc2)c1C#N`: 18.3%.
Turning to `Cc1cccc(NC(=S)N(C)Cc2cn(C)c3ccccc23)c1`, the “hERG current change (%, negative = inhibition) at 10uM” value was -7.49%.
The same measure for `Cn1c(CNC(=O)c2cccs2)nnc1SCC(=O)Nc1ccc(Cl)cc1`: -35.4%; for `O=C(/C=C/c1ccc2ccccc2n1)N1CCN(S(=O)(=O)c2ccccc2F)CC1`: -15.9%.
Then `c1ccc2c(NC3CCCC3)nnc(NC3CCCC3)c2c1`, with -74.9%; and `Cc1ccc(OCCCCNC(C)c2ccccc2)c(C)c1` (centres unmarked), with 2.1%.
The same measure for `O=C(c1cccc(S(=O)(=O)N2CCCCC2)c1)N1CCCCC1`: 5.7%.
Turning to `COc1ccccc1/C=C/CN1CCN(Cc2ccc(C)o2)C(CCO)C1` (centres unmarked), the “hERG current change (%, negative = inhibition) at 10uM” value is given as -12%.
The same measure for `CCOC(=O)c1cnc2ccc(Br)cc2c1NCCO`: -9.88%; for `O=C(Nc1nc(-c2ccco2)c(-c2ccco2)s1)c1cnccn1`: 3.8%.
Then `NC(=O)c1ccc(Oc2ccc(C(N)=O)cc2)cc1`, with 17.5%; and `CN(CC1COc2ccccc2O1)C(=O)c1ccc(Cl)c(S(=O)(=O)N2CCCCCC2)c1` (centres unmarked), with -25.8%.
The same measure for `COCCNC(=O)COc1ccc(C)cc1C`: 10.4%.
Consider `O=C(N/N=C/c1ccc(OC(=O)c2cccc(F)c2)cc1)c1cccnc1`, for which the “hERG current change (%, negative = inhibition) at 10uM” value was -69.6%.
`CC(NC(=O)/C=C/c1ccco1)c1nc2ccccc2n1Cc1ccccc1F` (centres unmarked): the “hERG current change (%, negative = inhibition) at 10uM” value was 0.704%.
Then `Cc1c(NC(=O)COC(=O)/C=C/c2ccc(Cl)cc2)c(=O)n(-c2ccccc2)n1C`, with 28.5%; and `COc1ccc(-n2cnc3cc(C(=O)N4CCC5(CC4)OCCO5)ccc32)cc1`, with -42.8%; and `Cn1nccc1NC(=O)Nc1cccc(Cl)c1Cl`, with 16.5%.
Then `CCOC(=O)c1c(NC(=O)CN2CCCCC2)sc2c1CCN(C(=O)OCC)C2`, with -10.9%.
In the case of `Clc1ccc(C[n+]2cc(-c3ccc(Cl)cc3)n3c2CCC3)cc1.[Cl-]`, the “hERG current change (%, negative = inhibition) at 10uM” value is reported as -61.9%.
Then `COc1ccc(OCC(O)CNC2CCCC2)cc1.Cl` (centres unmarked), with 12.8%; and `C=CCOC(=O)C1=C(C)NC(=S)NC1/C=C/c1ccccc1` (centres unmarked), with -4.63%; and `O=C(C[n+]1ccccc1)N/N=C/c1ccc(C(=O)O)cc1.[Cl-]`, with 0.121%.
Then `CN(C)CCCNc1ccc(-c2nn(C)c(=O)c3ccccc23)cc1[N+](=O)[O-]`, with -16%.
Then `CCOc1cc(C2C(C(=O)OC)=CN(C3CCCC3)C=C2C(=O)OC)cc(Br)c1O`, with -1.51%; and `Cc1ccc(C(=O)N/C(=C\c2ccc(F)cc2)C(=O)NCCN2CCOCC2)cc1`, with -75.6%; and `C/C(=N\Nc1ccc([N+](=O)[O-])cc1)c1ccc(O)cc1`, with -1.55%.
`O=C(NCCN1CCOCC1)/C(=C/c1ccc(Cl)cc1)NC(=O)c1ccccc1`: the “hERG current change (%, negative = inhibition) at 10uM” value was -76.5%.
Then `CCOc1ccccc1C(=O)Nc1cc(C)ccc1NC(=O)c1ccco1`, with -75.3%; and `Cc1ccc(-c2c[n+](CC(=O)Nc3cc(=O)n(C)c(=O)n3C)c3n2CCC3)cc1.[Cl-]`, with -0.179%; and `COc1ccc(COC(=O)C2CC(=O)N(Cc3ccc(C)cc3)C2)cc1` (centres unmarked), with -58.3%.
Then `OCCC1CN(Cc2cn[nH]c2C2CCCCC2)CCN1Cc1ccccc1` (centres unmarked), with 0.824%.
The same measure for `COc1ccc(CCN(C)C2CCCN(C(=O)c3ccnn3C)C2)cc1OC` (centres unmarked): -21.1%; for `CCOc1ccc(NC(=O)CN(C)C(=O)c2cn3ccccc3n2)cc1OCC`: -19.2%; for `CCOc1ccc(C(=O)Nc2ccccc2CC)cc1[N+](=O)[O-]`: -21.9%.
In the case of `O=C(c1ccc(Br)o1)N1CCN(C/C=C/c2ccccc2)CC1`, the “hERG current change (%, negative = inhibition) at 10uM” value is listed as -61.8%.
The same measure for `COc1ccccc1Nc1nnc(SCC(=O)N2CCCC2=O)s1`: -11.4%; for `CC(C)CN=CC1=C(O)c2ccccc2C1=O`: -71.4%; for `COc1ccccc1C(=O)N1CCN(c2nc3cc(C)c(C)cc3cc2C#N)CC1`: -2.28%.
The same measure for `COc1ccc(N(C)S(=O)(=O)c2ccc(Cl)c(C(=O)NCC(C)(C)N3CCOCC3)c2)cc1`: -41.5%.
Then `CSc1ccc(/C=N/Nc2ccc(Cl)c(C(=O)O)c2)cc1`, with 6.73%; and `COc1nc(-c2ccccc2)ccc1-c1noc(-c2cccnc2)n1`, with 5.15%.
With `CN1CCN(c2ccc(NC(=O)c3cc([N+](=O)[O-])ccc3N3CCOCC3)cc2)CC1`, the “hERG current change (%, negative = inhibition) at 10uM” value was -2.4%.
Regarding `Cc1ccc2cc(C#N)c(NCCNC(=S)NCCCN(C)C)nc2c1C`, the “hERG current change (%, negative = inhibition) at 10uM” value is given as -0.554%.
Consider `N#CCc1c(C#N)c(N)nc(N2CCN(S(=O)(=O)c3ccccc3F)CC2)c1C#N`, for which the “hERG current change (%, negative = inhibition) at 10uM” value was determined as -9.75%.
Then `COc1ccc(CN(C(=O)c2cc3ccccc3oc2=O)C2CCS(=O)(=O)C2)cc1` (centres unmarked), with -18.9%; and `CCn1c(SCC(=O)NCc2ccccc2)nc2ccccc2c1=O`, with -11.6%.
The same measure for `COc1ccc(N=C2SC(CC(=O)Nc3ccccc3)C(=O)N2CCc2ccccn2)cc1` (centres unmarked): -32.6%; for `CCOC(=O)C1CCCN(CCC(=O)Nc2ccc(C)c(C)c2)C1.Cl` (centres unmarked): -44.8%.
The same measure for `O=C(CCc1ccccn1)N1CCCC(N2CCN(c3cccc(C(F)(F)F)c3)CC2)C1` (centres unmarked): -68.2%; for `O=C(/C=C/Nc1ccccc1F)c1cccs1`: 1.08%.
Consider `COc1ccc(CCC(C)Nc2ccc(F)cc2)cc1` (centres unmarked), for which the “hERG current change (%, negative = inhibition) at 10uM” value was -3.78%.
Then `Oc1ccc(Cl)cc1C1=NNC(c2cccs2)C1` (centres unmarked), with 9.76%; and `Cn1cc(CC(=O)NC2CCCCC2)c2ccccc21`, with 21.3%; and `Cn1c(CNC(=O)c2ccc(Cl)cc2)nnc1SCC(=O)N1CCOCC1`, with 15.4%.
Then `CN(C)CCCN=Cc1c(O)n(Cc2ccc3c(c2)OCO3)c(=O)c2ccccc12`, with -49.1%; and `COc1ccc(NC(=O)c2ccco2)c(OC)c1`, with 16.9%.
The same measure for `Clc1ccc(-[n+]2c(-c3cccc(Br)c3)[nH]c3nc4ccccc4nc32)cc1`: 13.5%.
`CCNC(=S)N/N=C(\C)c1cccc([N+](=O)[O-])c1`: the “hERG current change (%, negative = inhibition) at 10uM” value is given as -45.9%.
Then `O=C(C1CC(=O)N(c2ccc(F)cc2)C1)N1CCC(c2nc3ccccc3[nH]2)CC1` (centres unmarked), with -63.8%.
With `COc1ccc(N=NC2=C(O)CC(C)(C)CC2=O)cc1`, the “hERG current change (%, negative = inhibition) at 10uM” value came out at -9.39%.
The same measure for `Cc1cc(N2CCN(c3ccccc3)CC2)n2c(n1)nc1ccccc12`: -68.7%.
Then `COc1ccccc1C(O)(C(=O)NN(C)c1ccccc1)c1ccccc1OC`, with 9.03%; and `Cc1ccc(-c2cc(C(=O)N3CCN(c4ccccc4O)CC3)c3ccccc3n2)o1`, with -70.9%.
The same measure for `CCN1CCN(c2ccc(S(=O)(=O)N3CCCCC3)cc2NC(=O)c2cccc(C)c2)CC1`: -37.4%; for `Cc1ccc(CNC(=O)CCC2CCCN(Cc3cccc4ncccc34)C2)o1` (centres unmarked): -22.4%.
Regarding `CC1CCN(C2=NC(=O)/C(=C/c3ccc(O)cc3)S2)CC1`, the “hERG current change (%, negative = inhibition) at 10uM” value is -24.7%.
Then `CCc1cccc(NC(=S)N(CCOC)C(C)c2ccco2)c1` (centres unmarked), with -2.48%; and `O=C1COc2ccc(S(=O)(=O)CCC(=O)N3CCN(c4cccc(C(F)(F)F)c4)CC3)cc2N1`, with -46.3%; and `CCc1ccc(-c2nc(CSCC(=O)N3CCN(c4ncccn4)CC3)c(C)o2)cc1`, with -23.6%.
Then `Cc1ccc(N2CC(C(=O)OCc3ccccc3)CC2=O)cc1` (centres unmarked), with -15.6%; and `Clc1ccc(-c2cn(-c3ccc(Cl)cc3)c3[n+]2CCCCC3)cc1.[Br-]`, with -52.7%; and `CC(C)(C)n1nnnc1C(c1ccc(F)cc1)N(Cc1ccc(F)cc1)Cc1ccco1` (centres unmarked), with 1.97%.
With `CCCC(=O)NCc1cc(-c2nn(C)c(=O)c3ccccc23)ccc1OC`, the “hERG current change (%, negative = inhibition) at 10uM” value is 7.01%.
For `O=C(Cc1ccc(Cl)cc1)N1CCN(c2ccccc2)CC1`, the “hERG current change (%, negative = inhibition) at 10uM” value was -12.2%.
Then `Cc1cc(N2CCCC2)nc2ccc(NC(=S)NC(C)C)cc12`, with -71.6%; and `CCOc1ccc(CCNc2nc3c(c(=O)n(C)c(=O)n3C)n2CC)cc1OCC`, with 3.1%.

Values taken from publication PMC4336329 (PLoS ONE, 2015).
